In ChEMBL document CHEMBL3433997, “St. Jude Leishmania screening dataset” (2016):

Key:
Assay type in all cases: functional
[1] = molecular target: Solute carrier family 2, facilitated glucose transporter member 1 (Homo sapiens) (UniProt P11166); test: ST_JUDE_LEISH: Cytotoxicity at 2uM final concentration against transgenic Leishmania Mexicana promastigotes LmGLUT1 that are glucose transport deficient and complemented with the human glucose transporter GLUT1. Activity is measured by DNA content using SYBR green in vitro
Sequence of Solute carrier family 2, facilitated glucose transporter member 1 (Homo sapiens) (P11166 whole entry): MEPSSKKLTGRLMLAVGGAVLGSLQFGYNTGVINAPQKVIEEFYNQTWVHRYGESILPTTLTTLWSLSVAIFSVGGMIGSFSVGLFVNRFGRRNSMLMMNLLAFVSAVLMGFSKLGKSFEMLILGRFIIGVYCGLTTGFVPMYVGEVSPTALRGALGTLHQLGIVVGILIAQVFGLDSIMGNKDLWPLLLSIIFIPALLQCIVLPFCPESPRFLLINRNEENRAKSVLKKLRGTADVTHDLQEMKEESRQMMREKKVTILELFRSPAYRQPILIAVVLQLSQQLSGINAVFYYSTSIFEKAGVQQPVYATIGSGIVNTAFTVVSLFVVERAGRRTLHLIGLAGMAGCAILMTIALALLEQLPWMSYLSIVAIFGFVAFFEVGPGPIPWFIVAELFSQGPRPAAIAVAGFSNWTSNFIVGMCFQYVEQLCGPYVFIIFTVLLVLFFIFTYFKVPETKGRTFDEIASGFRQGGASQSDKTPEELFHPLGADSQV

[2] = molecular target: Hexose transporter 1 (Plasmodium falciparum) (UniProt O97467); test: ST_JUDE_LEISH: Cytotoxicity at 2uM final concentration against transgenic Leishmania Mexicana promastigotes LmPfHT that are glucose transport deficient and complemented with the Plasmodium falciparum hexose transporter. Activity is measured by DNA content using SYBR green in vitro
[3] = molecular target: Glucose transporter (Leishmania mexicana) (UniProt O61059); test: ST_JUDE_LEISH: Cytotoxicity at 2uM final concentration against transgenic Leishmania Mexicana promastigotes LmGT2 that are glucose transport deficient and complemented with the L. Mexicana glucose transporter 2. Activity is measured by DNA content using SYBR green in vitro

Structure (SMILES) | inhibition [1] [%] | inhibition [2] [%] | inhibition [3] [%]
Cc1cccc(Oc2cccc3[nH]nc(N)c23)c1 | 3.75 | 3.96 | 3.98
CC1(C)CCC(C)(C)c2c1ccc(C1CCN(CCCCNC(=O)c3ccc(-c4ccc(C#N)cc4)cc3)CC1)c2O | 0.66 | 0.22 | 0.63
O=C(NCc1ccc(F)cc1)Nc1cccc(-c2ccc(-c3nc4ccccc4[nH]3)cc2)c1 | 1.76 | 0.3 | -0.44
Fc1ccc(CN2CCN(c3ncnc4cc(-c5ccccc5)sc34)CC2)cc1 | -1.67 | -1.81 | -1.83
N=C(N)NCCN(Cc1ccccc1)c1ccc(Cl)cc1 | 1.36 | -0.96 | 1.25
Cc1ccc2[nH]c(C)cc(=NN=CC=Cc3ccccc3)c2c1 | -0.92 | 1.15 | -6.67
O=C(Nc1ccccc1)NC1CCN(CCC2(c3ccc(Cl)c(Cl)c3)COCN(C(=O)c3ccccc3)C2)C1 (centres undefined) | 4.31 | 4.43 | 4.63
COc1ccc2ncc(Cl)c([C@H](O)CN3CCC(NCc4cc5c(cn4)OCCO5)CC3)c2c1 | 11 | 7.96 | 6.66
N=C(N)NCCCN(Cc1ccccc1)c1ccc(Cl)cc1 | 7.39 | 4.12 | 4.83
CC1(C)Cc2c(oc3ncn(CCn4cnc5oc6c(c5c4=N)CC(C)(C)SC6)c(=N)c23)CS1 | -0.76 | 0.58 | -0.4
O=C(CNCC1CCCCC1)Nc1cc(C(F)(F)F)ccc1Cl | 1.93 | 0.51 | 1.07
Cc1cc2nc(-c3ccc(OCC(=O)NCc4cccc(C(F)(F)F)c4)cc3)[nH]c2cc1C | -2.75 | -1.2 | -1.65
COc1ccc2nccc([C@@H](O)CN3CCC(NCc4ccc5nsnc5c4)CC3)c2c1 | 0.12 | -1.13 | -0.38
CCC1CN2CCc3c([nH]c4ccc(OC)cc34)C2CC1CC1NCCc2cc(OC)c(OC)cc21 (centres undefined) | 3.04 | 3.2 | 4.05
O=[N+]([O-])c1cc(C(c2ccc(O)c([N+](=O)[O-])c2)C(Cl)(Cl)Cl)ccc1O | 9.43 | 9.85 | 7.92
CCn1cc(C(=O)O)c(=O)c2cc(F)c(N3CCN(S(=O)(=O)c4ccc(N)cc4)CC3)cc21 | 0.77 | 0.41 | -4
Clc1cc(Nc2ccnc3ccc(Br)cc23)ccc1Oc1ccc2ccccc2c1Cl | 2.41 | 5.44 | 1.22

Structure (SMILES) | inhibition [1] [%] | inhibition [2] [%] | inhibition [3] [%]
COc1cc(Cc2cnc(N)nc2N)cc(OCCCCCCN2C(=O)c3ccccc3C2=O)c1OC | 7.29 | 4.53 | 5.48
O=C(Nc1ccc(CCNCc2ccccc2)cc1)Nc1ccc(OC(F)(F)F)cc1 | -1.69 | -0.14 | 0.49
Cc1cccc(C(=O)Nc2ccnc(N(C)CCCN(C)Cc3cccc(O)c3)c2)c1 | -1.6 | 1.08 | -0.23
Nc1nccc(-c2ccc3c(-c4cccc(F)c4)cnc(N)c3c2)n1 | -0.44 | 3.51 | -0.84
Cc1cccc2nc(-c3cccc(-c4ccc(NC(=O)CN5CCN(C)CC5)cc4)c3)[nH]c12 | 2.17 | 3.31 | 0.62
Cc1cc(NCCC(=O)Nc2ccccc2)nc(NCC2CCCCC2)n1 | 5.97 | 3.39 | 3.6
CCC(C)NC(=O)CN1CN(c2ccccc2)C2(CCN(C(=O)c3ccc4ccccc4c3)CC2)C1=O (centres undefined) | 0.98 | -0.53 | -0.96
N#Cc1ccc(CN2CCC(Oc3ccc(NC(=O)c4ccco4)cc3Cl)CC2)cc1 | 0.38 | 1.94 | 7.81
CCOc1cc(C(=O)N[C@@H](Cc2ccccc2)[C@H](O)CNC(C)(C)c2cccc(OC)c2)cc(N2CCCS2(=O)=O)c1 | 2.48 | -0.71 | 0.74
N#Cc1ccc(NC(=O)Nc2ccc3c(c2)CCN(C2CCC2)CC3)cc1 | 5.18 | 4.41 | 3.26
O=C(Nc1ccc([N+](=O)[O-])cc1O)Nc1ccccc1Oc1ccccc1 | -1.52 | -0.84 | -0.04
COc1ccccc1NC(=O)Nc1cccc(-c2cccc(-c3nc4cc(C(F)(F)F)ccc4[nH]3)c2)c1 | -1.22 | -0.1 | 0.05
NC1CCN(Cc2cccc(-c3ccc(-c4nc5cc(F)ccc5[nH]4)cc3)c2)C1 (centres undefined) | 2.82 | 1.25 | -0.29
COc1nc2c(CCN3CCC(NCc4ccc5c(n4)NC(=O)CO5)CC3)c(Cl)cnc2cc1F | 7.62 | 8.51 | 7.05
CC1(C)NC(=N)N=C(NOCC=Cc2ccccc2)N1 | 3.05 | 2.87 | 3.12
Cc1noc(C)c1-c1cccc(CNCc2ccc(-c3ccc(-c4nc5ccccc5[nH]4)s3)cc2)c1 | 1.82 | 1.38 | -0.04
